# Values joined by “and” are separate entries in the source; they are usually repeats but may differ in a detail not shown here. Equal values may be shown once. About 83,000 compounds went through this panel and 20% of them were active in at least one assay; those are over-represented in the sample as a whole.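 Method: cells in 96-well plates; compound added at one concentration; 48 h incubation; percent growth measured; values under 10 scored active.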 The source holds several records for some structures; these can differ, active in one and inactive in another. Active and inactive are the calls of the source.
# Key:
# Assay in all cases: NCI-60 one-dose screen, 48 h (100 = growth as untreated, 0 = no growth, -100 = all killed)
# Details in all cases: 10 µM unless noted
# HCT-15 colon = system: HCT-15 colon
# HT29 colon = system: HT29 colon
# SNB-75 CNS = system: SNB-75 CNS
# SNB-19 CNS = system: SNB-19 CNS
# U251 CNS = system: U251 CNS
# PC-3 prostate = system: PC-3 prostate
# SK-MEL-5 melanoma = system: SK-MEL-5 melanoma
# UACC-62 melanoma = system: UACC-62 melanoma
# LOX IMVI melanoma = system: LOX IMVI melanoma
# SK-MEL-28 melanoma = system: SK-MEL-28 melanoma
# SK-MEL-2 melanoma = system: SK-MEL-2 melanoma
# EKVX NSCLC = system: EKVX NSCLC
# UO-31 renal = system: UO-31 renal
# TK-10 renal = system: TK-10 renal
# ACHN renal = system: ACHN renal
# CAKI-1 renal = system: CAKI-1 renal
# A498 renal = system: A498 renal
# CCRF-CEM leukemia = system: CCRF-CEM leukemia
# MOLT-4 leukemia = system: MOLT-4 leukemia
# SN12C renal = system: SN12C renal
SMILES,growth (HCT-15 colon),growth (HT29 colon),growth (SNB-75 CNS),growth (SNB-19 CNS),growth (U251 CNS),growth (PC-3 prostate),growth (SK-MEL-5 melanoma),growth (UACC-62 melanoma),growth (LOX IMVI melanoma),growth (SK-MEL-28 melanoma),growth (SK-MEL-2 melanoma),growth (EKVX NSCLC),growth (UO-31 renal),growth (TK-10 renal),growth (ACHN renal),growth (CAKI-1 renal),growth (A498 renal),growth (CCRF-CEM leukemia),growth (MOLT-4 leukemia),growth (SN12C renal)
CCOc1ccc2nc3cc(N)ccc3c(N)c2c1,107% (inactive) and 90% (inactive),75.7% (inactive) and 60.7% (inactive),47.6% (inactive),10.5% (inactive),-12.6% (active) and 5.58% (active),61.8% (inactive) and 75.6% (inactive),43.2% (inactive),73.8% (inactive),82.5% (inactive),75.5% (inactive) and 89.8% (inactive),20% (inactive) and 24.6% (inactive),57.3% (inactive) and 80% (inactive),74.9% (inactive) and 63% (inactive),117% (inactive) and 122% (inactive),90% (inactive) and 83.7% (inactive),100% (inactive) and 108% (inactive),71% (inactive) and 79.9% (inactive),68.5% (inactive) and 54.2% (inactive),,
CC1=C(/C=C/C(C)=C/C=C/C(C)=C/C(=O)O)C(C)(C)CCC1,91.4% (inactive) and 81.1% (inactive) and 92% (inactive),88.7% (inactive) and 89.2% (inactive) and 96% (inactive),122% (inactive) and 72.2% (inactive) and 79.7% (inactive),86.1% (inactive) and 97.4% (inactive) and 90.3% (inactive),83.2% (inactive) and 87.1% (inactive) and 90.4% (inactive),88.3% (inactive) and 89.7% (inactive) and 101% (inactive),83.5% (inactive) and 86.5% (inactive) and 99.3% (inactive),73.2% (inactive) and 80.4% (inactive) and 61.3% (inactive),91% (inactive) and 85.3% (inactive) and 89.9% (inactive),109% (inactive) and 116% (inactive),87.5% (inactive) and 94.7% (inactive),84% (inactive) and 92.2% (inactive) and 87.7% (inactive),80.9% (inactive) and 64.5% (inactive) and 86.8% (inactive),101% (inactive) and 99.5% (inactive) and 109% (inactive),94.9% (inactive) and 98.9% (inactive) and 94.8% (inactive),81.3% (inactive) and 87% (inactive) and 82.9% (inactive),20.2% (inactive) and 109% (inactive) and 86.7% (inactive),78.5% (inactive) and 92.8% (inactive) and 103% (inactive),59.3% (inactive) and 99% (inactive) and 83.8% (inactive),
O=c1c2ccccc2nc2n1Cc1nc3ccccc3c(=O)n1C2,90.9% (inactive) and 108% (inactive),111% (inactive) and 103% (inactive),86.6% (inactive) and 105% (inactive),102% (inactive) and 91.9% (inactive),105% (inactive) and 108% (inactive),98.6% (inactive) and 107% (inactive),95.3% (inactive) and 107% (inactive),95.6% (inactive) and 98.9% (inactive),96.1% (inactive) and 97.6% (inactive),97.8% (inactive) and 101% (inactive),103% (inactive) and 119% (inactive),90.9% (inactive) and 104% (inactive),81.2% (inactive) and 92.6% (inactive),107% (inactive) and 102% (inactive),95.6% (inactive) and 102% (inactive),93.5% (inactive),93.9% (inactive) and 103% (inactive),96.2% (inactive) and 112% (inactive),99.4% (inactive) and 30.7% (inactive),96.9% (inactive) and 102% (inactive)
CCN(CC)CCNc1ccc(C)c2sc3ccccc3c(=O)c12 (tested in a mixture with another compound),14.5% (inactive) and 14.2% (inactive),1.12% (active) and 10.8% (inactive),25.6% (inactive) and 51% (inactive),41.1% (inactive) and 26.3% (inactive),18.4% (inactive) and 15.1% (inactive),50.4% (inactive) and 35.3% (inactive),-85.6% (active) and -91.5% (active),-68.8% (active) and -47.5% (active),-17% (active) and -40.3% (active),-3.67% (active) and -6.09% (active),59.2% (inactive) and 86.4% (inactive),68.6% (inactive) and 86.6% (inactive),-4.88% (active) and 2.67% (active),23.1% (inactive) and 50% (inactive),16.7% (inactive) and 10.4% (inactive),22.4% (inactive) and 29.9% (inactive),102% (inactive) and 75.7% (inactive),55.7% (inactive) and 29.3% (inactive),8.98% (active) and 26.9% (inactive),
COc1ccc2nc(Cl)cc(C)c2c1,99.2% (inactive) and 101% (inactive),101% (inactive) and 105% (inactive),99.2% (inactive) and 98.3% (inactive),98.1% (inactive) and 111% (inactive),98.9% (inactive) and 108% (inactive),99.2% (inactive) and 82.3% (inactive),98.8% (inactive) and 120% (inactive),94.4% (inactive) and 95.2% (inactive),105% (inactive) and 113% (inactive),104% (inactive) and 118% (inactive),99.6% (inactive),80.4% (inactive) and 97.6% (inactive),84.9% (inactive) and 107% (inactive),73.7% (inactive) and 78.9% (inactive),105% (inactive) and 118% (inactive),85.6% (inactive),86% (inactive) and 83.4% (inactive),100% (inactive) and 88.9% (inactive),100% (inactive) and 76.5% (inactive),107% (inactive) and 103% (inactive)
CNC(=O)c1cccc(-c2ccc3c(N4CCOC[C@@H]4C)nc(N4CCOC[C@@H]4C)nc3n2)c1,9.22% (active) and 7.13% (active),18.3% (inactive) and 1.73% (active),-32.8% (active) and -40.5% (active),10.2% (inactive) and 8.05% (active),9.22% (active) and 6.58% (active),6.6% (active) and 7.98% (active),-38.2% (active) and -49.8% (active),-24.9% (active) and -51.8% (active),3.01% (active) and -1.67% (active),-15.7% (active) and -26.3% (active),-8.99% (active),-5% (active) and 2.98% (active),-3.68% (active) and -24.2% (active),-11.3% (active) and -31.2% (active),,9.85% (active) and -15.3% (active),-35.6% (active) and -37.8% (active),28% (inactive) and 20.3% (inactive),16.8% (inactive) and 8.62% (active),12.5% (inactive) and 5.62% (active)
C1CCCCNCCC1,113% (inactive),95.1% (inactive),99.5% (inactive),110% (inactive),103% (inactive),101% (inactive),109% (inactive),103% (inactive),111% (inactive),109% (inactive),115% (inactive),99.8% (inactive),92.5% (inactive),125% (inactive),,90.2% (inactive),113% (inactive),104% (inactive),,108% (inactive)
COc1ccc(-c2cn[nH]c2-c2cc(OC)c(OC)c(OC)c2)cc1N,8.28% (active) and 13.1% (inactive),1.51% (active) and 10.1% (inactive),57.5% (inactive) and 20.3% (inactive),34.4% (inactive) and 34.1% (inactive),9.51% (active) and 19.3% (inactive),19.1% (inactive) and 27.2% (inactive),-40.3% (active) and -49.2% (active),46.1% (inactive) and 32.6% (inactive),35.2% (inactive) and 28.5% (inactive),49.7% (inactive) and 62.5% (inactive),47.8% (inactive) and 62.1% (inactive),47.5% (inactive) and 44% (inactive),50.1% (inactive) and 34.7% (inactive),76.4% (inactive) and 91.4% (inactive),30.7% (inactive) and 29.4% (inactive),25.1% (inactive) and 22.9% (inactive),-1.49% (active),22.1% (inactive) and 21.2% (inactive),16.3% (inactive) and 23.4% (inactive),36.3% (inactive) and 28.5% (inactive)
CN(C)CCCN1c2ccccc2Sc2ccc(Cl)cc21,73.4% (inactive) and 109% (inactive) and 88.5% (inactive),27.4% (inactive) and 120% (inactive) and 62.9% (inactive),48.3% (inactive) and 106% (inactive) and 58.8% (inactive),98.2% (inactive) and 92.4% (inactive) and 94.5% (inactive),78.1% (inactive) and 106% (inactive) and 93.4% (inactive),67.3% (inactive) and 103% (inactive) and 80.3% (inactive),3.06% (active) and 102% (inactive) and 79% (inactive),75.3% (inactive) and 89.8% (inactive) and 88.9% (inactive),78.3% (inactive) and 113% (inactive) and 100% (inactive),83.6% (inactive) and 108% (inactive) and 98.8% (inactive),77.6% (inactive) and 107% (inactive) and 112% (inactive),91.6% (inactive) and 147% (inactive),54.4% (inactive) and 89.3% (inactive) and 50.3% (inactive),122% (inactive) and 92.6% (inactive),,75.1% (inactive) and 257% (inactive) and 52.5% (inactive),105% (inactive) and 120% (inactive) and 108% (inactive),73.6% (inactive) and 98.7% (inactive),69.7% (inactive) and 102% (inactive) and 83.3% (inactive),
Nc1n[nH]c(=S)n1-c1ccc(Cl)cc1,99.3% (inactive),101% (inactive),82% (inactive),99.4% (inactive),98.1% (inactive),,105% (inactive),96.2% (inactive),94.6% (inactive),101% (inactive),99.9% (inactive),106% (inactive),89% (inactive),92.6% (inactive),103% (inactive),119% (inactive),109% (inactive),96.7% (inactive),,100% (inactive)
CCc1c(CC(=O)O)c2cc(C)ccc2n1Cc1ccc(Cl)cc1,99.2% (inactive) and 98.3% (inactive),109% (inactive) and 117% (inactive),84.1% (inactive) and 93.7% (inactive),102% (inactive) and 90.6% (inactive),107% (inactive) and 93.7% (inactive),95% (inactive),93.8% (inactive) and 97.2% (inactive),84.9% (inactive) and 83.8% (inactive),103% (inactive) and 101% (inactive),129% (inactive) and 125% (inactive),,98.8% (inactive) and 93.4% (inactive),76.6% (inactive) and 73.4% (inactive),99.7% (inactive) and 262% (inactive),93.5% (inactive) and 96.1% (inactive),90% (inactive),114% (inactive) and 108% (inactive),97.4% (inactive) and 106% (inactive),96.9% (inactive) and 152% (inactive),91.1% (inactive) and 82.4% (inactive)
